Source: PubChem BioAssay AID1026 (Columbia University Molecular Screening Center, 2008)
Active and inactive are the calls of the source. The rule behind the calls is not given here.

biological target: Bifunctional epoxide hydrolase 2 (Homo sapiens) (UniProt P34913); test: sEH inhibitor concentration-response potency, dose response, biochemical, human sEH, fluorescence, Infinite200 (AID 1026); conditions: recombinant human sEH, fluorogenic substrate, at 0.2 µM, hits give high values
Sequence (P34913 whole entry, looked up): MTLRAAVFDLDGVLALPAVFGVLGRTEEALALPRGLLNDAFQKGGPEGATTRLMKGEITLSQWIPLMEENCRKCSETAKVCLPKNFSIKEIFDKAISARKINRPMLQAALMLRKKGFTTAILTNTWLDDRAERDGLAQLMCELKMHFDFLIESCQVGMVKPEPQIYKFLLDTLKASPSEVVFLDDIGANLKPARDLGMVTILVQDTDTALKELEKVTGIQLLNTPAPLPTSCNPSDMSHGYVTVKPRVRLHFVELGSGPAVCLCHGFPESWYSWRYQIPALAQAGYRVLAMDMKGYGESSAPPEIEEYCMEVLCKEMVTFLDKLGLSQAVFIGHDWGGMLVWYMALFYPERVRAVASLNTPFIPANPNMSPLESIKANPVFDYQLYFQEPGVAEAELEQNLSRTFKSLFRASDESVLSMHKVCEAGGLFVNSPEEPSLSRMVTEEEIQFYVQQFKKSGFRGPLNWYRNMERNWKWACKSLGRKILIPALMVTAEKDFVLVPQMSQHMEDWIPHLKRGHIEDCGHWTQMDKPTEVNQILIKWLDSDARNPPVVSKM

Compound | inhibition
O=C(Nc1cccc(C(F)(F)F)c1)NC1CCCCC1 | 66.5% (inactive)
O=C(Nc1ccc(Cc2ccncc2)cc1)C1CCC(N2C(=O)C3C4C=CC(C5CC45)C3C2=O)CC1 (stereo not given) | 56.4% (inactive)
CC1CC(C)CN(C(=O)c2ccc3c(=O)n(Cc4ccc5c(c4)OCO5)c(=S)[nH]c3c2)C1 (stereo not given) | 54.3% (inactive)
O=C(NCCC1=CCCCC1)C1CCN(c2nc3ccccc3o2)CC1 | 45.6% (inactive)
CCCCOc1cccc(/C=N/NC(=O)c2csc(C)c2C)c1 | 60.7% (inactive)
O=C(NC12CC3CC(CC(C3)C1)C2)N1CC2Cc3cccc(=O)n3C(C2)C1 (stereo not given) | 54.2% (inactive)
O=C(NC1CCCCC1)NC1CC2CCC(C1)N2Cc1nnnn1Cc1ccc2c(c1)OCO2 (stereo not given) | 74.2% (inactive)
O=C(Nc1cnn(Cc2ccccc2)c1)NC12CC3CC(CC(C3)C1)C2 | 59.3% (inactive)
COc1ccc(/C=N/NC(=O)c2ccc(COc3ccccc3Cl)o2)cc1 | 55.4% (inactive)
CC(C)(C)c1cnnn1-c1ccc(NC(=O)c2ccc3c(c2)OCO3)cc1 | 68.6% (inactive)
O=C(NCCc1c[nH]c2ccccc12)C1CCC(Cn2c(=S)[nH]c3ccccc3c2=O)CC1 (stereo not given) | 72.7% (inactive)
COc1ccc(NC(=O)N2CCC(c3nc(-c4cccs4)no3)CC2)cc1 | 62.9% (inactive)
COc1ccc(-c2nc3cc(NC(=O)Cc4ccc(OC)c(OC)c4)ccc3o2)cc1 | 52.1% (inactive)
O=C(N/N=C/c1ccc(O)cc1)c1csc2ccccc12 | 54.5% (inactive)
COc1ccc(CCN2C(=O)C3C4CC(C5C(C(=O)N/N=C\c6ccc(Cl)cc6)=NOC45)C3C2=O)cc1OC (stereo not given) | 67.1% (inactive)
